SMILES strings stand for the structures. Records with an inconclusive call do not appear. Calls of active or inactive are those of the source. The call rests on the fitted dose curve; in most records, active means well fitted cell-killing curve with a large enough effect; inconclusive means small, poorly fitted or top-dose-only effect, or effect the other way; inactive means no such curve, though single readings can be large or run the other way.
Potency means the concentration at half of the fitted maximal effect.

The assay is described as follows: Quantitative High-Throughput drug screen in 47 multiple myeloma cell lines against the NCATS MIPE library collection: KMM1_JCRB cell viability assay (AID 1918960). Further: nearly all actives have a fitted effect of over 30% in size. Particulars: KMM1 myeloma viability, CellTiter-Glo ATP luminescence, 48 h; series mostly up to 45.8 µM. The text has this:
PI: Beverly A. Mock Ph.D.
Laboratory of Cancer Biology and Genetics,
Center for Cancer Research, National Cancer Institute,
National Institute of Health, Bethesda, Maryland
Drug resistance and disease progression are common in multiple myeloma (MM) patients, underscoring the need for new therapeutic combinations. […] We hypothesized that effective combinations would reduce MYC expression and enhance p16 activity. […] These preclinical data identify potentially useful drug combinations for evaluation in drug-resistant MM and reveal potential mechanisms of combined drug sensitivity.
Described herein is the primary MIPE qHTS used to cherrypick compounds. Validated compounds were then further tested for potential synergistic activiy.
[1] Peat TJ, Gaikwad SM, Dubois W, Gyabaah-Kessie N, Zhang S, Gorjifard S, Phyo Z, Andres M, Hughitt VK, Simpson RM, Miller MA, Girvin AT, Taylor A, Williams D, D'Antonio N, Zhang Y, Rajagopalan A, Flietner E, Wilson K, Zhang X, Shinn P, Klumpp-Thomas C, McKnight C, Itkin Z, Chen L, Kazandijian D, Zhang J, Michalowski AM, Simmons JK, Keats J, Thomas CJ, Mock BA. Drug combinations identified by high-throughput screening promote cell cycle transition and upregulate Smad pathways in myeloma. Cancer Lett. 2023 Aug 1;568:216284. doi: 10.1016/j.canlet.2023.216284. Epub 2023 Jun 24. PMID: 37356470; PMCID: PMC10408729.
SEQUENCE No. (e.g., 1, 2, 3, etc.); […] (e.g., Cells, Incubation, Reagent, etc.); VALUE and DESCRIPTION.
1; Cells; 5 uL; white, solid bottom 1536-well Greiner assay plate.
2; Compounds; 23 nL; Kalypsis pin tool (Wako USA) equipped with a 1536-well pin head to transfer to the assay plates.
3; Incubation; 48 hours; 37C incubation.
4; Reagent;5uL; CellTiter Glo (Promega).
5; Detector; 425V; Luminescence; Viewlux PerkinElmer.
NOTES (numbers refer to Sequence numbers above)
1. The cell-based screening methods employed in this study were like those previously published. Briefly, the corresponding myeloma cell lines were screened in 1,536-well plates with 500 cells, 5-uL per well for inhibition of cell viability (assessed by measuring ATP levels with CellTiterGlo).
2. NCATS MIPE 4.0 library of approved and investigational drugs were added using the Kalypsis pin tool. Wells treated with DMSO only for 100% viability and media only cells for 0% viability were used as controls.
3. The assay plates were covered and incubated for 48 hours in a 37C, 5% CO2 incubator with controlled humidity.
4. After 48 hours, CellTilter-GloTM luminescent substrate mix (Promega) reagent was added to the assay plate and plates we incubated for 5 min at room temperature.
5. Signal was measured as median relative luminescence units on a ViewLux (PerkinElmer) multiplate reader.
[1] Heske CM, Davis MI, Baumgart JT, Wilson K, Gormally MV, Chen L, Zhang X, Ceribelli M, Duveau DY, Guha R, Ferrer M, Arnaldez FI, Ji J, Tran HL, Zhang Y, Mendoza A, Helman LJ, Thomas CJ. Matrix Screen Identifies Synergistic Combination of PARP Inhibitors and Nicotinamide Phosphoribosyltransferase (NAMPT) Inhibitors in Ewing Sarcoma. Clin Cancer Res. 2017 Dec 1;23(23):7301-7311. doi: 10.1158/1078-0432.CCR-17-1121. Epub 2017 Sep 12. PMID: 28899971; PMCID: PMC6636827.
Background: ATP-based viability assays read luminescence as a measure of living cells.
For `C[C@H](NC(=O)Cc1cc(F)cc(F)c1)C(=O)N[C@H](C(=O)OC(C)(C)C)c1ccccc1`, the Potency entry was “inactive”. Regarding `C#C[C@]1(O)CC[C@@H]2[C@@H]3CCC4=CC(=O)CC[C@@H]4[C@H]3CC[C@@]21CC`, the Potency result was “inactive”. Take `NC1=N[C@H]2[C@H](CS[C@H]2CCCCC(=O)O)N1`: the Potency entry was “inactive”. For `C[C@H](O)[C@@H]1C(=O)N2C(C(=O)O)=C(S[C@@H]3CN[C@H](CNS(N)(=O)=O)C3)[C@@H](C)[C@@H]12`, the Potency result was “inactive”. For the compound `C[C@@]12C[C@@]3(O)O[C@@H](O1)[C@]1(COC(=O)c4ccccc4)[C@@H]3C[C@@]12O[C@@H]1O[C@H](CO)[C@@H](O)[C@H](O)[C@@H]1O`, the Potency entry was “inactive”. The same measure for `Cc1cnn(C)c1C(=O)Nc1cc(Nc2ccc3c(C=Cc4ccccn4)n[nH]c3c2)ccc1F`: 1660 nM (active); for `COc1cc2ncnc(Nc3cccc(Br)c3)c2cc1OC`: 14800 nM (active); for `CCCCCCCCCCCCCCCC(=O)OC[C@@H](NC(=O)C(Cl)Cl)[C@H](O)c1ccc([N+](=O)[O-])cc1`: “inactive”. Consider `CC(C(C)N1CC(=O)NC(=O)C1)N1CC(=O)NC(=O)C1` (stereo not given), for which the Potency entry was “inactive”. With `CCCCCN=C(N)NN=Cc1c[nH]c2ccc(OC)cc12`, the Potency was 3320 nM (active). For the compound `COc1ccnc2[nH]cc(C(=O)C(=O)N3CCN(C(=O)c4ccccc4)C[C@@H]3C)c12`, the Potency result is “inactive”.

Turning to `COc1cc2c(cc1OC)[C@@H]1C(=O)c3ccc4c(c3O[C@@H]1CO2)C=CC(C)(C)O4`, the Potency was 526 nM (active).

`C=C(C)[C@@H]1CC[C@]2(C(=O)O)CC[C@]3(C)[C@H](CC[C@@H]4[C@@]5(C)CC[C@H](O)C(C)(C)[C@@H]5CC[C@]43C)[C@@H]12`: the Potency entry was “inactive”. Take `O=C1NCCc2[nH]c(-c3ccncc3)cc21`: the Potency was 1050 nM (active).

As to `CC(=O)NC(CS)C(=O)O` (stereo not given), the Potency result was “inactive”. `COc1cc(O)c2c(c1)C1OC1C[C@H](O)[C@H](O)C(=O)C=CC[C@H](C)OC2=O` (stereo not given in full): the Potency was 4180 nM (active). For the compound `N#CNC(=NCCCCCCOc1ccc(Cl)cc1)Nc1ccncc1`, the Potency is 5.9 nM (active).

Turning to `NC(=O)c1ncn([C@@H]2O[C@H](CO)[C@@H](O)[C@@H]2O)c1N`, the Potency entry is “inactive”. Regarding `CCCCCCCCCCCCc1ccc(S(=O)(=O)Nc2nncs2)cc1`, the Potency result is “inactive”. In the case of `CC(C)N(CC[C@H](c1ccccc1)c1cc(CO)ccc1O)C(C)C`, the Potency result was “inactive”. The same measure for `CC(=O)[C@]1(O)Cc2c(O)c3c(c(O)c2[C@@H](O[C@H]2C[C@H](N)[C@@H](O)[C@H](C)O2)C1)C(=O)c1ccccc1C3=O`: 2350 nM (active); for `COc1ccc(Nc2cc(-c3cnc(N)nc3)nc(N3CCOCC3)n2)cn1`: 590 nM (active); for `Cn1cnc(=N)c2[nH]cnc21`: 132 nM (active). As to `COc1cc(C(=O)NC2CCN(C)CC2)ccc1Nc1ncc2c(n1)N(C1CCCC1)CCC(=O)N2C(C)C`, the Potency was 16600 nM (active). The same measure for `COc1cc(C=CC(=O)CC(=O)C=Cc2ccc(O)c(OC)c2)ccc1O`: 4810 nM (active); for `CCc1c(O)cc(O)c(C(=O)c2ccc(OCCN3CCOCC3)c(OC)c2)c1CC(=O)N(CCOC)CCOC`: 935 nM (active). Consider `CCS(=O)(=O)Nc1ccc2[nH]c(O)c(C(=Nc3ccc(CN4CCCCC4)cc3)c3ccccc3)c2c1`, for which the Potency is 3720 nM (active).

With `CC(=O)NCC(=O)N1[C@H]2CC[C@H]1c1cc(Nc3ncc(C(F)(F)F)c(NC4CCC4)n3)ccc12`, the Potency was 3720 nM (active). As to `C[C@H]1O[C@H](O[C@H]2[C@H](O)[C@@H](O)[C@@H](O[C@H]3[C@H](O)[C@@H](O)C(O)O[C@H]3CO)O[C@H]2CO)[C@H](O)[C@@H](O)[C@H]1N[C@H]1C=C(CO)[C@@H](O)[C@H](O)[C@@H]1O` (stereo not given in full), the Potency result is “inactive”. Consider `C[C@@H]1C(=O)O[C@H]2CC34[C@H]5C[C@@H](C(C)(C)C)C36[C@H](OC(=O)[C@@H]6O)O[C@@]4(C(=O)O5)[C@]21O` (stereo not given in full), for which the Potency entry is “inactive”. Turning to `CN[C@H]1[C@@H](O)[C@@H]2O[C@@H]3O[C@H](C)CC(=O)[C@]3(O)O[C@@H]2[C@@H](NC)[C@H]1O`, the Potency is 372 nM (active). Turning to `COc1ccc(S(=O)(=O)Nc2cc(-c3c(O)ccc4ccccc34)c(O)c3ccccc23)cc1`, the Potency is 8330 nM (active). For `CN[C@H](CC(C)C)C(=O)N[C@H]1C(=O)N[C@@H](CC(N)=O)C(=O)N[C@@H]2C(=O)N[C@H]3C(=O)N[C@H](C(=O)N[C@H](C(=O)O)c4cc(O)cc(O)c4-c4cc3ccc4O)[C@H](O)c3ccc(c(Cl)c3)Oc3cc2cc(c3O[C@@H]2O[C@H](CO)[C@@H](O)[C@H](O)[C@@H]2O[C@H]2C[C@](C)(N)[C@H](O)[C@H](C)O2)Oc2ccc(cc2Cl)[C@H]1O`, the Potency result is “inactive”. Regarding `O=C(C=Cc1ccc(CN(CCO)CCc2c[nH]c3ccccc23)cc1)NO`, the Potency is 105 nM (active). `CC(=O)N[C@@H]1[C@H](O[C@@H]2c3ccc(c(Cl)c3)Oc3cc4cc(c3O[C@H]3O[C@H](CO)[C@@H](O)[C@H](O)[C@H]3NC(=O)CCCCCCCC(C)C)Oc3ccc(cc3Cl)C[C@H]3NC(=O)[C@H](N)c5ccc(O)c(c5)Oc5cc(O)cc(c5)[C@H](NC3=O)C(=O)N[C@H]4C(=O)N[C@H]3C(=O)N[C@@H]2C(=O)N[C@@H](C(=O)O)c2cc(O)cc(O[C@H]4O[C@H](CO)[C@@H](O)[C@H](O)[C@H]4O)c2-c2cc3ccc2O)O[C@H](CO)[C@@H](O)[C@@H]1O`: the Potency result was “inactive”. With `COc1cc(CCc2cc(NC(=O)c3ccc(N4C[C@@H](C)N[C@@H](C)C4)cc3)n[nH]2)cc(OC)c1`, the Potency is 18700 nM (active). For the compound `O=C(O)CCCCCC(=O)NN=C1CCCC1`, the Potency result is “inactive”. As to `O=C(CCCCCCC(=O)Nc1cccnc1)NO`, the Potency is 1660 nM (active). With `CC(C=CC(=O)NO)=C[C@@H](C)C(=O)c1ccc(N(C)C)cc1`, the Potency is 209 nM (active). Regarding `CC(C)c1cc(C(C)C)c(CC(=O)NS(=O)(=O)Oc2c(C(C)C)cccc2C(C)C)c(C(C)C)c1`, the Potency is 4690 nM (active).

The values are drawn from PubChem BioAssay (NCATS).
